# Source: PubChem BioAssay (NCI)
# Compounds without any hit were thinned out: in the full panel of roughly 79,000, 15% have a hit. Unmarked numbers belong to inactive results. Calls of active or inactive are those of the source. No stated cut-off is given here; in the data, active means growth inhibition above about 70%; inactive means the rest.
# Legend:
# [1] = NCI Yeast Anticancer Drug Screen. Data for the wt1 strain (AID 149);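 further: 0% = growth of vehicle-treated wt1 cultures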; settings: S. cerevisiae wt1 strain (SPY 50644) growth inhibition, active compounds read high
# Summary of the method: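 Each compound is tested on wt1 yeast and the loss of growth versus vehicle gives the inhibition value.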
# [2] = NCI Yeast Anticancer Drug Screen. Data for the rad50EPP+ strain (AID 151);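 further: 0% = growth of vehicle-treated control cultures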; settings: S. cerevisiae rad50 mutant strain, active compounds read high
# Summary of the method: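 Measured: growth inhibition of rad50EPP+ yeast. Reference: vehicle-treated controls. Screen uses strains with defined genetic alterations in DNA damage repair or cell cycle control.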
# [3] = NCI Yeast Anticancer Drug Screen. Data for the mgt1 strain (AID 153); settings: S. cerevisiae mgt1 mutant growth inhibition, active compounds read high
# Summary of the method: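 Compounds were applied to mgt1 mutant yeast, and growth was then compared against vehicle-treated control cultures to give percent inhibition.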
# [4] = NCI Yeast Anticancer Drug Screen. Data for the rad50 strain (AID 155);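 further: 0% = growth of vehicle-only cultures of the same strain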; settings: S. cerevisiae rad50 strain growth inhibition, active compounds read high
# Summary of the method: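 Vehicle-treated cultures provide the reference for the growth inhibition reported for compound-exposed, repair-deficient yeast.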
# [5] = NCI Yeast Anticancer Drug Screen. Data for the mec2-1 strain (AID 157); settings: S. cerevisiae mec2-1 strain, active compounds read high
# Summary of the method: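 Compounds were applied to mec2-1 yeast cells. Their growth was then compared with that of vehicle-treated cultures to give growth inhibition.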
# [6] = NCI Yeast Anticancer Drug Screen. Data for the rad14 strain (AID 159);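 further: 0% = growth of vehicle-treated control cultures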; settings: S. cerevisiae rad14 strain growth inhibition, active compounds read high
# Summary of the method: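 Inhibition of growth is reported for a repair-deficient yeast mutant following compound treatment, calculated relative to cultures that received vehicle.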
# [7] = NCI Yeast Anticancer Drug Screen. Data for the sgs1 mgt1 strain (AID 161);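 further: 0% = growth of cultures given vehicle only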; settings: S. cerevisiae sgs1 mgt1 strain, active compounds read high
# Summary of the method: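 Yeast cells carrying a defined DNA-repair defect were exposed to test compounds. Growth inhibition was measured relative to vehicle-treated controls.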
# [8] = NCI Yeast Anticancer Drug Screen. Data for the CLN2oe strain (AID 163);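 further: 0% = growth of vehicle-only control cultures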; settings: S. cerevisiae CLN2oe strain, active compounds read high
# Summary of the method: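 Cells of an engineered yeast line with disturbed cell-cycle regulation are treated with compound. Inhibition of growth is then calculated relative to the vehicle-treated reference.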
# [9] = NCI Yeast Anticancer Drug Screen. Data for the cln2 rad14 strain (AID 165);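 further: 0% = growth equal to vehicle treated cultures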; settings: S. cerevisiae cln2 rad14 strain, active compounds read high
# Summary of the method: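 Strain: cln2 rad14 yeast, altered in cell cycle control and DNA damage repair. Read-out: growth inhibition vs vehicle.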
# [10] = NCI Yeast Anticancer Drug Screen. Data for the bub3 strain (AID 167); settings: S. cerevisiae bub3 mutant strain, active compounds read high
# Summary of the method: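 Mutant yeast screening strain plus compound; vehicle-treated cultures serve as the 0% inhibition reference.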
# [11] = NCI Yeast Anticancer Drug Screen. Data for the wt2 strain (AID 169); settings: S. cerevisiae wt2 strain growth inhibition, active compounds read high
# Summary of the method: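 Growth of compound-treated yeast is measured and expressed as inhibition relative to vehicle-only controls.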
# [12] = NCI Yeast Anticancer Drug Screen. Data for the mlh1 strain (AID 171);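 further: 0% = growth of vehicle-treated control cultures of the same strain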; settings: S. cerevisiae mlh1 strain growth inhibition, active compounds read high
# Summary of the method: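 Test agents were incubated with yeast bearing a defined DNA damage repair or cell cycle control alteration; values are growth inhibition normalised to vehicle-treated cultures.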
# [13] = NCI Yeast Anticancer Drug Screen. Data for the sgs1 strain (AID 173);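 further: 0% = growth of vehicle-only control cultures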; settings: S. cerevisiae sgs1 mutant, active compounds read high
# Summary of the method: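 Strain with an altered DNA repair or cell cycle pathway exposed to compound. Growth then measured. Value = inhibition versus vehicle control.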
# [14] = NCI Yeast Anticancer Drug Screen. Data for the mlh1 rad18 strain (AID 175); settings: S. cerevisiae mlh1 rad18 strain growth inhibition, active compounds read high
# Summary of the method: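 A repair-deficient yeast strain is exposed to test compound, and growth is scored relative to vehicle-treated controls.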
# [15] = NCI Yeast Anticancer Drug Screen. Data for the rad18 strain (AID 177); settings: S. cerevisiae rad18 mutant growth inhibition, active compounds read high
# Summary of the method: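 DNA-repair-defective yeast; compound treatment; growth inhibition scored against vehicle.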
# [16] = at 5.0 µM (retest, dose inferred, filed as 0.5)
# [17] = at 50.0 µM (retest, dose inferred, filed as 5.0)
structure (smiles),measurement,setting,value
CN(C)CCNC(=O)c1cccc2nc3c4ccccc4c4ccccc4c3nc12,growth inhibition,[1]; at 1.2 µM,-1%
same,growth inhibition,[1]; at 3.7 µM,2%
same,growth inhibition,[1]; at 11.0 µM,28%
same,growth inhibition,[1]; at 33.0 µM,97% (active)
same,growth inhibition,[1]; at 100.0 µM,95% (active)
same,growth inhibition,[2]; at 1.2 µM,6%
same,growth inhibition,[2]; at 3.7 µM,25%
same,growth inhibition,[2]; at 11.0 µM,90% (active)
same,growth inhibition,[2]; at 33.0 µM,96% (active)
same,growth inhibition,[2]; at 100.0 µM,93% (active)
same,growth inhibition,[3]; at 1.2 µM,1%
same,growth inhibition,[3]; at 3.7 µM,1%
same,growth inhibition,[3]; at 11.0 µM,43%
same,growth inhibition,[3]; at 33.0 µM,99% (active)
same,growth inhibition,[3]; at 100.0 µM,95% (active)
same,growth inhibition,[4]; at 1.2 µM,-9%
same,growth inhibition,[4]; at 3.7 µM,-24%
same,growth inhibition,[4]; [16],65%
same,growth inhibition,[4]; at 11.0 µM,98% (active)
same,growth inhibition,[4]; at 33.0 µM,98% (active)
same,growth inhibition,[4]; [17],96% (active)
same,growth inhibition,[4]; at 50.0 µM,96.7% (active)
same,growth inhibition,[4]; at 100.0 µM,91% (active)
same,growth inhibition,[5]; at 1.2 µM,0%
same,growth inhibition,[5]; at 3.7 µM,1%
same,growth inhibition,[5]; [16],8%
same,growth inhibition,[5]; at 11.0 µM,35%
same,growth inhibition,[5]; at 33.0 µM,99% (active)
same,growth inhibition,[5]; [17],96% (active)
same,growth inhibition,[5]; at 50.0 µM,95.8% (active)
same,growth inhibition,[5]; at 100.0 µM,94% (active)
same,growth inhibition,[6]; at 1.2 µM,3%
same,growth inhibition,[6]; at 3.7 µM,8%
same,growth inhibition,[6]; at 11.0 µM,67%
same,growth inhibition,[6]; at 33.0 µM,98% (active)
same,growth inhibition,[6]; at 100.0 µM,95% (active)
same,growth inhibition,[7]; [16],17%
same,growth inhibition,[7]; [17],97% (active)
same,growth inhibition,[7]; at 50.0 µM,96.2% (active)
same,growth inhibition,[8]; at 1.2 µM,0%
same,growth inhibition,[8]; at 3.7 µM,-3%
same,growth inhibition,[8]; at 11.0 µM,29%
same,growth inhibition,[8]; at 33.0 µM,97% (active)
same,growth inhibition,[8]; at 100.0 µM,92% (active)
same,growth inhibition,[9]; [16],18%
same,growth inhibition,[9]; [17],95% (active)
same,growth inhibition,[9]; at 50.0 µM,95% (active)
same,growth inhibition,[10]; at 1.2 µM,-1%
same,growth inhibition,[10]; at 3.7 µM,2%
same,growth inhibition,[10]; [16],7%
same,growth inhibition,[10]; at 11.0 µM,93% (active)
same,growth inhibition,[10]; at 33.0 µM,97% (active)
same,growth inhibition,[10]; [17],96% (active)
same,growth inhibition,[10]; at 50.0 µM,95.4% (active)
same,growth inhibition,[10]; at 100.0 µM,92% (active)
same,growth inhibition,[11]; at 1.2 µM,1%
same,growth inhibition,[11]; at 3.7 µM,9%
same,growth inhibition,[11]; at 11.0 µM,29%
same,growth inhibition,[11]; at 33.0 µM,97% (active)
same,growth inhibition,[11]; at 100.0 µM,94% (active)
same,growth inhibition,[12]; at 1.2 µM,1%
same,growth inhibition,[12]; at 3.7 µM,2%
same,growth inhibition,[12]; at 11.0 µM,53%
same,growth inhibition,[12]; at 33.0 µM,98% (active)
same,growth inhibition,[12]; at 100.0 µM,94% (active)
same,growth inhibition,[13]; at 1.2 µM,1%
same,growth inhibition,[13]; at 3.7 µM,4%
same,growth inhibition,[13]; at 11.0 µM,73% (active)
same,growth inhibition,[13]; at 33.0 µM,98% (active)
same,growth inhibition,[13]; at 100.0 µM,95% (active)
same,growth inhibition,[14]; [16],40%
same,growth inhibition,[14]; [17],97% (active)
same,growth inhibition,[14]; at 50.0 µM,95.2% (active)
same,growth inhibition,[15]; at 1.2 µM,5%
same,growth inhibition,[15]; at 3.7 µM,11%
same,growth inhibition,[15]; at 11.0 µM,72% (active)
same,growth inhibition,[15]; at 33.0 µM,98% (active)
same,growth inhibition,[15]; at 100.0 µM,93% (active)
COc1ccc(C(=O)NCCN(C)C)c2nc3ccccc3cc12,growth inhibition,[1]; at 1.2 µM,-11%
same,growth inhibition,[1]; at 3.7 µM,21%
same,growth inhibition,[1]; at 11.0 µM,-2%
same,growth inhibition,[1]; at 33.0 µM,-6%
same,growth inhibition,[1]; at 100.0 µM,39%
same,growth inhibition,[2]; at 1.2 µM,13%
same,growth inhibition,[2]; at 3.7 µM,46%
same,growth inhibition,[2]; at 11.0 µM,63%
same,growth inhibition,[2]; at 33.0 µM,90% (active)
same,growth inhibition,[2]; at 100.0 µM,96% (active)
same,growth inhibition,[3]; at 1.2 µM,7%
same,growth inhibition,[3]; at 3.7 µM,19%
same,growth inhibition,[3]; at 11.0 µM,14%
same,growth inhibition,[3]; at 33.0 µM,17%
same,growth inhibition,[3]; at 100.0 µM,67%
same,growth inhibition,[4]; at 1.2 µM,45%
same,growth inhibition,[4]; at 3.7 µM,77% (active)
same,growth inhibition,[4]; [16],73% (active)
same,growth inhibition,[4]; at 11.0 µM,93% (active)
same,growth inhibition,[4]; at 33.0 µM,95% (active)
same,growth inhibition,[4]; [17],95% (active)
same,growth inhibition,[4]; at 50.0 µM,82.5% (active)
same,growth inhibition,[4]; at 100.0 µM,94% (active)
same,growth inhibition,[5]; at 1.2 µM,18%
same,growth inhibition,[5]; at 3.7 µM,17%
same,growth inhibition,[5]; [16],14%
same,growth inhibition,[5]; at 11.0 µM,18%
same,growth inhibition,[5]; at 33.0 µM,30%
same,growth inhibition,[5]; [17],59%
same,growth inhibition,[5]; at 50.0 µM,71.2% (active)
same,growth inhibition,[5]; at 100.0 µM,80% (active)
same,growth inhibition,[6]; at 1.2 µM,7%
same,growth inhibition,[6]; at 3.7 µM,3%
same,growth inhibition,[6]; at 11.0 µM,-9%
same,growth inhibition,[6]; at 33.0 µM,10%
same,growth inhibition,[6]; at 100.0 µM,57%
same,growth inhibition,[7]; [16],18%
same,growth inhibition,[7]; [17],39%
same,growth inhibition,[7]; at 50.0 µM,30.6%
same,growth inhibition,[8]; at 1.2 µM,29%
same,growth inhibition,[8]; at 3.7 µM,26%
same,growth inhibition,[8]; at 11.0 µM,29%
same,growth inhibition,[8]; at 33.0 µM,41%
same,growth inhibition,[8]; at 100.0 µM,73% (active)
same,growth inhibition,[9]; [16],17%
same,growth inhibition,[9]; [17],25%
same,growth inhibition,[9]; at 50.0 µM,10.7%
same,growth inhibition,[10]; at 1.2 µM,12%
same,growth inhibition,[10]; at 3.7 µM,11%
same,growth inhibition,[10]; [16],22%
same,growth inhibition,[10]; at 11.0 µM,9%
same,growth inhibition,[10]; at 33.0 µM,9%
same,growth inhibition,[10]; [17],36%
same,growth inhibition,[10]; at 50.0 µM,-31.9%
same,growth inhibition,[10]; at 100.0 µM,41%
same,growth inhibition,[11]; at 1.2 µM,-16%
same,growth inhibition,[11]; at 3.7 µM,-8%
same,growth inhibition,[11]; at 11.0 µM,-15%
same,growth inhibition,[11]; at 33.0 µM,-8%
same,growth inhibition,[11]; at 100.0 µM,90% (active)
same,growth inhibition,[13]; at 1.2 µM,15%
same,growth inhibition,[13]; at 3.7 µM,16%
same,growth inhibition,[13]; at 11.0 µM,10%
same,growth inhibition,[13]; at 33.0 µM,10%
same,growth inhibition,[13]; at 100.0 µM,62%
same,growth inhibition,[14]; [16],19%
same,growth inhibition,[14]; [17],64%
same,growth inhibition,[14]; at 50.0 µM,19.6%
same,growth inhibition,[15]; at 1.2 µM,19%
same,growth inhibition,[15]; at 3.7 µM,17%
same,growth inhibition,[15]; at 11.0 µM,11%
same,growth inhibition,[15]; at 33.0 µM,-5%
same,growth inhibition,[15]; at 100.0 µM,66%
